B1: chr9:95013113:95013114:-_ENSG00000196305_ENST00000443024|hu_hu|hu_hu_hu_mus_False|68_98 (ssRNA)
RNA: GGGAGUUCUACAGUCCGACGAUCCUCAGUCAGAAAGGGUGUGUAGGGGGCCAUCAGUCUGCACAGAGAAAGCAGAACACUGAACAGUGUCUCCAGAGCCAUGACACAGUCUUCCACCCCACUCUCACCCUUUAACCUCCUCCUCAACAGAGGAUUGAGCAUCA
B2: 176631152_176631272_1200_CDS_ENSG00000165671_ENST00000439151|human|control|control (ssRNA)
RNA: GGGAGUUCUACAGUCCGACGAUCUUUCUGUUUCCCUCUUCUCCUAAGGACAGGUAGCUCUUCGAAUUGAUGUCUGCCUUCAAACAUGACGAUUGCUUUUCCAGCCACCCAGGCUCUCUCAGAAGGAUCUCCAAAAGCCUCCACCAACAGAGGAUUGAGCAUCA
B3: chr2:42509997:42509998:+_ENSG00000143924_ENST00000318522|hu_mus|hu_hu_hu_mus_True|38_108 (ssRNA)
RNA: GGGAGUUCUACAGUCCGACGAUCUCGCUGAGUUCUCUCCUCAUAAUUAAACAGGACUACCACUGAGGCGAUAAAAUAAACUAUCUCCCCUGUGGGAAGAAGGUAAACAUUCGCUCUACAGUCCUUUCCUCGAUAACCGUAUACCAACAGAGGAUUGAGCAUCA
B4: chr5:72798899:72798900:+_ENSG00000145741_ENST00000335895|hu_mus|motif|central (ssRNA)
RNA: GGGAGUUCUACAGUCCGACGAUCGGGUGCUUUUCCAUCCACAGAUUGUUUGGGCAGAGCUUCAGCCAGUCUCCUUAAACGGGUCAGGCUGUCUGCACCAAGCUGGUUGAGGAUGCUGGGAAGCAUUUCUGUCAGCUGCUUUGUCAACAGAGGAUUGAGCAUCA
B5: 160239608_160243617_1107_3pUTR_ENSG00000186432_ENST00000334256|human|control|control (ssRNA)
RNA: GGGAGUUCUACAGUCCGACGAUCAGGAACUAUUCCAGAGUCUAUUACCAUCUGUAUUUGUUCAUUGCCAGCAUCAGUAAGGUAAGAGAGGGCCCAGACUGUGUCUACCAGUAUAUUUACAUCUGUGUGAUGAAUUAAAACACACAACAGAGGAUUGAGCAUCA
B6: chrX:71099370:71099371:-_ENSMUSG00000031391_ENSMUST00000102871|mus_hu|FALSE|FALSE (ssRNA)
RNA: GGGAGUUCUACAGUCCGACGAUCUUUAUUUUUCCUGGGAUGGGUUCAUCAAAGCUAAUUGCUAUCAAUCCUAGAAACCACCUAGGGACUCAGACAUCUGCCUACACACUAGUGGCGUAAAGGGAAGGACAGGGGUACAAACUUCAACAGAGGAUUGAGCAUCA
B7: chr8:29927545:29927546:-_ENSG00000133872_ENST00000521265|hu_mus|FALSE|FALSE (ssRNA)
RNA: GGGAGUUCUACAGUCCGACGAUCAGAGGACUCGUAGCCUUCACAGCUCACCACAGUUUUGCCAAAUUUGUAUGCAAUAUCCAAGUCGGUCUUACAUUCCCACUGUACAUCGUAGCCAUCCCAGCCUUUGUUCUGGCACUGUAUCAACAGAGGAUUGAGCAUCA
B8: chr7:26237324:26237325:-_ENSG00000122566_ENST00000356674|hu_mus|FALSE|FALSE (ssRNA)
RNA: GGGAGUUCUACAGUCCGACGAUCCUCAUAGUAGUUUCUCAAACUUUCUUCUGUGGUUUCAAAGCUUAAGCCACCAAUAAAGAGCUUUCGGAACUGUUCCUUUUCUCUCUUUUUCCUCUCCAAAGGAACAGUUUCUAAAGUUUUCAACAGAGGAUUGAGCAUCA
B9: chr14:63839279:63839280:-_ENSG00000154001_ENST00000337537|hu_hu|FALSE|FALSE (ssRNA)
RNA: GGGAGUUCUACAGUCCGACGAUCUUAAAAGGAAAAAAGGAAAACAAGGAAAAAAAACCACCCCAAACCCCAAAAAACUCUAAACACUUAAAAAUGCCAAUAACAUCCAUACAUCCCUUUCCCAUCCCACCCUCAUCCCCACAACAACAGAGGAUUGAGCAUCA
B10: chr14:63839279:63839280:-_ENSG00000154001_ENST00000337537|hu_hu|motif|central (ssRNA)
RNA: B9 RNA with U80G, A81G
B11: chr1:66486067:66486068:+_ENSMUSG00000015222_ENSMUST00000077355|mus_hu|FALSE|FALSE (ssRNA)
RNA: GGGAGUUCUACAGUCCGACGAUCUUAUCCAGGUCCCAAAUGUUAAUAACUUAAUUGAAUCUUUCUUCCCAUUUAUACAAAAUAACACUUUAAAAAAACUUAUUUCUUACAUGCUCUUCCCUUCCUGCAAUCAGACUCCUUGGUCAACAGAGGAUUGAGCAUCA
B12: chr1:225611761:225611762:-_ENSG00000143815_ENST00000272163|hu_mus|hu_hu_hu_mus_True|38_98 (ssRNA)
RNA: GGGAGUUCUACAGUCCGACGAUCCCAGGCCAUCGGCCUCUUACCACUUCACCCUCAACAAACUUCCUACUUGGCAUUUUCUAAAAUUAGUCUGGCCCAGGUUCCGGGGGAACUCCAGCCACUCCAGGACAGUCACCAGCAGCCCAACAGAGGAUUGAGCAUCA
B13: chr7:135832672:135832673:+_ENSMUSG00000042105_ENSMUST00000118605|mus_mus|FALSE|FALSE (ssRNA)
RNA: GGGAGUUCUACAGUCCGACGAUCCACGCCAAAAAUUCCAUCACGACACAAUUUUUACACACACACCAAAAAACAAAAAAAACAAAAAAAAAAAAAAAAAACCCAAAAAACAAAAAACCCUACAGUGUCACUUCCAUCCUGCCUCAACAGAGGAUUGAGCAUCA
B14: chr15:98568902:98568903:-_ENSMUSG00000051853_ENSMUST00000053183|mus_hu|FALSE|FALSE (ssRNA)
RNA: GGGAGUUCUACAGUCCGACGAUCGGCCAGGGAAAUGAAUACAUUUUUAAAUGAAAUAGAACCUCCAACACCCCCCCCACAACCACCACACACAAACACACCCACACCCAUAUACACACACACUCACACACACACACAGGCCUACAACAGAGGAUUGAGCAUCA
B15: chr3:151883435:151883436:+_ENSMUSG00000028034_ENSMUST00000166984|mus_mus|motif|central (ssRNA)
RNA: GGGAGUUCUACAGUCCGACGAUCCAUUUCUCCAUUUCUUCCUAUUACAAUGCCAACAGCAAAUCUUGGAAUUGGGACAUCGGUCCCUUCAUUGCCUCCUAUUCUUGAGCCAUACUCAUUCCGCACUUCUCUGAAACCACCUUGCAACAGAGGAUUGAGCAUCA
B16: chr1:225611761:225611762:-_ENSG00000143815_ENST00000272163|hu_mus|hu_hu_hu_mus_True|38_48 (ssRNA)
RNA: B12 RNA with U41G, G89A, U90C, G94C, C95G
B17: chr5:131913501:131913502:-_ENSMUSG00000029673_ENSMUST00000160071|mus_mus|FALSE|FALSE (ssRNA)
RNA: GGGAGUUCUACAGUCCGACGAUCGUUCCAGUGCACAGAAUCCUUGGGAUUUUUUUUUUCUUUUUAGUUGUUGUCUUAAAAAAAAAAAAAUUAAAACGAAAGAAAGAAAACAAAACACCGCACACAUCUGGUGUCCACAAAAUCCAACAGAGGAUUGAGCAUCA
B18: 141912308_141912428_1497_3pUTR_ENSMUSG00000028273_ENSMUST00000029941|mouse|control|control (ssRNA)
RNA: GGGAGUUCUACAGUCCGACGAUCUUGGCACCGGCCACAUUCAGGAGCAAAGAACUUCUCAUAGCAUAGCUCACAGUACAGUGCUCCCUUCUCCUCUACAAAGCCUAUGUAGGCCAUUGUGUUUUUGCAAUGAGCACAGUUAAACAACAGAGGAUUGAGCAUCA
B19: chr11:51934471:51934472:+_ENSMUSG00000020349_ENSMUST00000020608|perfect_dup|motif|central (ssRNA)
RNA: GGGAGUUCUACAGUCCGACGAUCGAUUGCAGCUUGGUUACCACAACGAUAACAAUAGUUUGGAGCACUGAAAAUCGUUACGGCAUUCCGGUCAUGGCACCAGUUAUAUCCCUCCAUCACUAGCUGGUGAGCUCUAGACACCAACAACAGAGGAUUGAGCAUCA
B20: chr12:16048344:16048345:+_ENSG00000023734_ENST00000419869|hu_hu|hu_hu_hu_mus_True|38_68 (ssRNA)
RNA: GGGAGUUCUACAGUCCGACGAUCAGAUCGUCCAUAAGUAAUAACCAAAAUCUCUCCUUCAGGAAUAUAUUCCAUACUGCUAACAGACAUAUUAAAAUUUAGAGAUUUCACUUCUGUCAUUGUGGCAUGAUCCCAGAGCCGAACCAACAGAGGAUUGAGCAUCA
B21: chr1:115282395:115282396:-_ENSG00000009307_ENST00000339438|hu_hu|FALSE|FALSE (ssRNA)
RNA: GGGAGUUCUACAGUCCGACGAUCAUUAUACUGUGAACAGUGGAAGAAAAGUCUAGCUUGACGUUCUGAACACUGAAUAAAUCCGUAAGAGGUUAACAGUUUUUCAAUAACCCCAGUUUCACGCAGUGCUGCUGAAGUACCAUUCAACAGAGGAUUGAGCAUCA
B22: 35805507_35818940_561_CDS_ENSG00000108100_ENST00000265375|human|control|control (ssRNA)
RNA: GGGAGUUCUACAGUCCGACGAUCUUCAUCAAAAAUAUCUAAGAGCAUCCUUCCAUCUGGGUCCCUGUUUUUGAUGUGAUAAUAUAUUGCAAGAGCGACACAUUUAAUUGUAUACUUGAGGUUUGGUUGACUGACUGUGCUAUCCAACAGAGGAUUGAGCAUCA

Binding signal data for 22 molecules are collected here from article PMC12136788.

Where a chain is given by its changes, count along the chain named. Over roughly 24,000 sequences, “enrichment r” has its median near 0.99; the highest 2% begin near 3.7. The sample as a whole holds a higher share of the highest values than the screen did.

This experiment deals with T1, UNK ZnF1-3 (human, UniProt Q9C0B0 31-174).
T1 sequence: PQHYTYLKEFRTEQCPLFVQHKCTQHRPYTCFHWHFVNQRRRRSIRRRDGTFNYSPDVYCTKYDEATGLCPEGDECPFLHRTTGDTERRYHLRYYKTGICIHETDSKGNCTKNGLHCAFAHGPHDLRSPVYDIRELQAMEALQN
The experiment is described as follows: nsRBNS (natural sequence RNA bind-n-seq); RBNS binding buffer (assumed for nsRBNS): 25 mM Tris pH 7.5, 150 mM KCl, 3 mM MgCl2, 0.01% Triton X-100, 500 ug/ml BSA, 20 U/ml SUPERase-In, 4 C; UNK is unkempt and MSI1 is Musashi-1; names of the RNAs are library labels; protein concentration not given here; high values mean tight binding.
In turn, B1 yielded a binding signal of 0.959 enrichment R.

In the case of B2, the binding signal is 0.923 enrichment R.

Consider B3, for which the binding signal amounted to 1.03 enrichment R.

B4: the binding signal was found to be 0.508 enrichment R.

Molecule B5 yielded a binding signal of 1.37 enrichment R.

Regarding B6, the binding signal came to 0.995 enrichment R.

Consider B7, for which the binding signal worked out at 0.8 enrichment R.

The molecule B8 showed a binding signal of 0.272 enrichment R.

B9 had a binding signal of 4.18 enrichment R.

For B10, the binding signal turned out to be 3.96 enrichment R.

B11: the binding signal came to 1.42 enrichment R.

B12 registered a binding signal of 1.5 enrichment R.

As to B13, the binding signal was 11.5 enrichment R.

Molecule B14 displayed a binding signal of 3.59 enrichment R.

In turn, B15 displayed a binding signal of 0.909 enrichment R.

B16 registered a binding signal of 1.33 enrichment R.

With B17, the binding signal is 1.15 enrichment R.

In the case of B18, the binding signal worked out at 0.923 enrichment R.

Consider B19, for which the binding signal was determined as 1.16 enrichment R.

Take B20: the binding signal was 1.04 enrichment R.

Molecule B21 returned a binding signal of 0.906 enrichment R.

Turning to B22, the binding signal was determined as 2 enrichment R.
